In PubChem BioAssay AID488841 (Sanford-Burnham Center for Chemical Genomics, 2010):
The whole screen tested about 1,400 compounds, of which about 380 (27%) were called active.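 Rule for the calls: active = mean inhibition above 50% across duplicate retests at 10 µM; inactive = the rest.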 The list shows a part of the results.

experiment: inhibition of NALP1/ASC/caspase-1 reporter signal in yeast, confirmation, NALP1 inhibitor project, S. cerevisiae, luminescence, single concentration (AID 488841);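 note: plate controls were DMSO in galactose medium for no effect and cells in plain SD medium for full effect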; settings: S. cerevisiae NALP1/ASC/Caspase-1 reporter, beta-gal luminescence; at 10 µM; stronger effect = higher value

Row | Structure (SMILES) | inhibition
1 | CN(C)C(C)(C)C#CCC(c1ccccc1)c1ccccc1 | 61.6% (active)
2 | CCOc1ccccc1C1CC(=O)NC(SCC(=O)Nc2nccs2)=C1C#N (stereo not drawn) | 10.4% (inactive)
3 | O=C1c2ccccc2-c2cccc(NS(=O)(=O)c3ccc(C(F)(F)F)cc3)c21 | 23.4% (inactive)
4 | Oc1c(Cl)cc(Cl)c2c1NCCC2 | 41.9% (inactive)
5 | CC1CCN(c2nc(NCc3ccco3)nc(N)c2[N+](=O)[O-])CC1 | 67.3% (active)
6 | Nc1c(C(=O)NCc2ccc3c(c2)OCO3)nnn1-c1ccc(OC(F)(F)F)cc1 | 31.3% (inactive)
7 | Cc1csc(NC(=O)CCc2ccc(S(=O)(=O)N3CCOCC3)cc2)n1 | 30.4% (inactive)
8 | Cc1[nH]n(-c2ccccc2)c(=O)c1C(C[N+](=O)[O-])c1ccc(Cl)cc1 (stereo not drawn) | 77.5% (active)
9 | COc1ccccc1C/C(N)=N/OC(=O)c1cccc([N+](=O)[O-])c1C | 37.2% (inactive)
10 | CCCCCOc1ccc(Br)cc1/C(C)=N/NC1=NCCN1 | 51.2% (active)
11 | c1ccc(CCNc2nc(-c3cccnc3)cs2)cc1 | 32.7% (inactive)
12 | N=c1n(CC(=O)c2ccc([N+](=O)[O-])cc2)c2ccccc2n1Cc1ccccc1Cl | 25.6% (inactive)
13 | CC(C)CC(=O)/C(=C\c1ccc(Cl)cc1Cl)n1cncn1 | 100% (active)
14 | O=C(CCl)Nc1nc(-c2ccco2)c(-c2ccco2)s1 | 32.2% (inactive)
15 | CN1CCN(C2=C(Cl)C(=O)C(c3cnc(N4CCCCC4)s3)=C(Cl)C2=O)CC1 | 29.9% (inactive)
16 | CCOC(=O)/C(=C/c1ccc(OC(=O)c2ccccc2)cc1)C(C)=O | 55.4% (active)
17 | CN1c2ccccc2Sc2cc(N)ccc21 | 94% (active)
18 | CN(C)Cc1ccccc1Sc1ccccc1Br | 28.9% (inactive)
19 | C=CCc1cc(Cl)ccc1OCCOCCNCCOC | 41.8% (inactive)
20 | Fc1ccc(N2CCN(Cc3cnc(Oc4ccc(Br)cc4)s3)CC2)cc1 | 25.8% (inactive)
21 | CSC1=N/C(=C\c2cccnc2)C(=O)N1c1ccccc1 | 30.7% (inactive)
22 | COc1ccc2cc(C(C)c3nc4ccccc4c(=O)n3N)ccc2c1 (stereo not drawn) | 53.1% (active)
23 | CCOC(=O)CNC(c1ccccc1)c1cc(Br)ccc1NC(=O)CCN1CCOCC1 (stereo not drawn) | 27.6% (inactive)
24 | CC1CCN(C(=O)/C=C/c2ccc(C(C)(C)C)cc2)CC1 | 54.6% (active)
25 | O=C1c2cccc(O)c2C(=O)c2c(O)cccc21 | 62.8% (active)
26 | CSc1ccc(C(=O)C2CCCN(C(=O)c3ccc4c(c3)no[n+]4[O-])C2)cc1 (stereo not drawn) | 18.6% (inactive)

Row | Structure (SMILES) | inhibition
27 | O=C1c2ccccc2C(Nc2ccc(Cl)cn2)N1Cc1ccccc1 (stereo not drawn) | 55.5% (active)
28 | Cc1c(Cl)cccc1NC(=O)c1cccc(OC(F)F)c1 | 53% (active)
29 | Cc1ccccc1N=C/C=C1\N(C)c2ccccc2C1(C)C | 31.9% (inactive)
30 | CCOC(=O)c1c(-c2ccccc2)nc2ccccn12 | 99.4% (active)
31 | COC(=O)/C=C/C(=O)N1CCN(c2cccc(Cl)c2)CC1 | 54.7% (active)
32 | CC(C)NC(=O)c1ccc(COCC(F)(F)F)cc1 | 41.5% (inactive)
33 | CCCCCCCCCCCCCCCCn1cc[n+](CC(C)=O)c1 | 76.5% (active)
34 | CC1CCCC/C1=N\Nc1ccc(S(N)(=O)=O)cc1[N+](=O)[O-] (stereo not drawn) | 30.3% (inactive)
35 | CC(=O)c1c(C)oc2c1C(=O)c1ccccc1C2=O | 35.8% (inactive)
36 | CCOc1ccc(/C=C/C(=O)c2ccccc2)cc1OC | 53.2% (active)
37 | Clc1ccc(OCCOCCN2CCc3ccccc3C2)c(Cl)c1 | 52.3% (active)
38 | CCCSc1ccc2nc(-c3ccccc3)cn2c1 | 75.4% (active)
39 | CCOc1ccc(NC(=O)CSc2nnc(C)n2Cc2ccccc2)cc1 | 26.8% (inactive)
40 | Cc1cccc(C)c1C(OCCN(C)C)C1CCCCC1 (stereo not drawn) | 37% (inactive)
41 | CC(=O)N1CCCc2cc(S(=O)(=O)N3CCc4ccccc4C3)ccc21 | 33.2% (inactive)
42 | C#CCN(C)CCCOc1ccc(Cl)cc1Cl | 55.1% (active)
43 | Clc1ccc(OCCN2CCCCC2)cc1Cl | 39.4% (inactive)
44 | COc1cccc(/C=N/NC(=O)CCc2c(C)n[nH]c2C)c1 | 25.8% (inactive)
45 | COc1cccc(N2CCN(C3CCCC(C)C3)CC2)c1 (stereo not drawn) | 25.3% (inactive)
46 | Cc1cc(C)cc(NS(=O)(=O)c2ccc(NC(=S)Nc3ccccc3)cc2)c1 | 26.1% (inactive)
47 | CCN(CC)c1ccc(/C=N/OC(C)C(=O)Nc2ccc(C)cc2)cc1 (stereo not drawn) | 41% (inactive)
48 | Cc1ccc(C(=O)NCCSCc2ccccc2)cc1[N+](=O)[O-] | 52.6% (active)
49 | CNc1nc(SCc2ccccc2Cl)nc2c1CCCC2 | 99% (active)
50 | N=c1ccn(Cc2ccc(Cl)cc2Cl)cc1 | 35.2% (inactive)
51 | O=C(/C=C/c1ccccc1Cl)c1ccc[nH]1 | 73% (active)
52 | CCOC(=O)c1ccc(N2CCOCC2)c(NC(=O)COCC(=O)O)c1 | 16.1% (inactive)

Row | Structure (SMILES) | inhibition
53 | O=C(Cc1noc2ccccc12)Nc1ccc(Cl)cc1 | 55.3% (active)
54 | Cc1ccc(NC2(C#N)C(=O)Nc3ccccc32)cc1 (stereo not drawn) | 30.8% (inactive)
55 | C/C(=C(\C#N)C(=O)NCc1ccccc1)N(C)C | 33.3% (inactive)
56 | CCOC(=O)N1CCN(CC(O)COc2ccccc2C(C)(C)C)CC1 (stereo not drawn) | 42.4% (inactive)
57 | CC1CCCCN1S(=O)(=O)c1cnc(Cl)c(Br)c1 (stereo not drawn) | 68.1% (active)
58 | O=C(Nc1cccc(-c2nc3ncccc3o2)c1)c1cc2ccccc2o1 | 46.4% (inactive)
59 | CCCNCC1COc2ccccc2O1 (stereo not drawn) | 31.2% (inactive)
60 | Cc1cccc(Cn2c(C(C)(C)C)cc3cccnc32)c1 | 26% (inactive)
61 | c1ccc(-c2nc3cc4ccccc4cc3[nH]2)nc1 | 73.2% (active)
62 | CCc1ccc(C(=O)NC(CC(C)C)C(=O)O)cc1 (stereo not drawn) | 24.6% (inactive)
63 | CCOc1nnc(C)c2c(C)n(-c3cccc(Cl)c3)nc12 | 25.5% (inactive)
64 | CC(C)NCCCCOc1cccc(Br)c1 | 43.9% (inactive)
65 | CC[n+]1c(/C=C/c2ccc(N(C)C)cc2)ccc2ccccc21 | 85.5% (active)
66 | COc1ccc(/C=N/NC(=O)c2csc(-n3nc(C)cc3C(F)(F)F)n2)cc1 | 17.9% (inactive)
67 | CCN(CC)c1ccc(N=Cc2ccc([N+](=O)[O-])o2)cc1 | 64.2% (active)
68 | Cc1cc(C(C)(C)C)cc(S(=O)(=O)Nc2ccc(O)c(C(=O)O)c2)c1C | 24.9% (inactive)
69 | O=[N+]([O-])c1ccc(N2CCN(c3ccc(Cl)nn3)CC2)c(Cl)c1 | 29.9% (inactive)
70 | COc1ccc(C(=O)NCc2ccccc2)cc1S(=O)(=O)N1CCCc2ccccc21 | 32.7% (inactive)
71 | CNC(=O)c1ccsc1NC(=O)c1sc2ccccc2c1Cl | 33.5% (inactive)
72 | CNc1ccccc(-c2ccc3ccccc3n2)c1=O | 24.8% (inactive)
73 | O=C1S/C(=C\c2ccc(N3CCOCC3)o2)C(=O)N1c1ccccc1 | 45.5% (inactive)
74 | COc1ccc(Nc2ccnc(Nc3ccc(OC)cc3)n2)cc1 | 55% (active)
75 | O=C(CNC(c1ccccc1)c1ccccc1)Nc1c(F)cccc1F | 26.1% (inactive)
76 | Cc1ccc(S(=O)(=O)c2nc(Nc3ccccc3)sc2Cl)cc1 | 55.3% (active)
77 | CC1CCCCN1C(=S)NCCc1ccccc1 (stereo not drawn) | 47.7% (inactive)
78 | CC(=O)N(C1=C(Cl)C(=O)c2ccccc2C1=O)C1CCCCC1 | 58% (active)

Row | Structure (SMILES) | inhibition
79 | CNC(=O)C(NC(=O)c1ccccc1)=C(C)C | 30.4% (inactive)
80 | COc1cccc(CNC(=O)CSc2ccc(-c3ccncc3)nn2)c1 | 34.1% (inactive)
81 | CS(=O)(=O)N1CCC(C(=O)Nc2ccc3c(c2)OCO3)CC1 | 30.6% (inactive)
82 | CCOC(=O)N1CCN(c2c(NCCOC)c(=O)c2=O)CC1 | 26.4% (inactive)
83 | COC(=O)c1ccc(C(=O)OC)c(NC(=O)COC(=O)C2CCCCC2)c1 | 7% (inactive)
84 | CN1CCN(C(=S)Nc2ccc(Cl)c(Cl)c2)CC1 | 24.9% (inactive)
85 | O=C(c1ccccc1)c1ccc(OCC(O)CNC2CCCc3ccccc32)cc1 (stereo not drawn) | 32.6% (inactive)
86 | OCCCN=c1cc(-c2ccccc2)oc2ccc(Cl)cc12 | 43.6% (inactive)
87 | COC1=C(Nc2ccc(O)cc2)C(=O)c2ccccc2C1=O | 32.3% (inactive)
88 | Cc1ccc(/C(N)=N/OC(=O)c2cccs2)cc1 | 57.2% (active)
89 | CC1(C)NC(=O)N(CCCCOc2ccc3ccccc3c2Cl)C1=O | 38.6% (inactive)
90 | O=C1C2C(C(=O)N1/N=C/c1ccc([N+](=O)[O-])o1)C1C=CC2C12CC2 (stereo not drawn) | 34.8% (inactive)
91 | Cc1ccc(C(C[N+](=O)[O-])c2c(N)n(C)c(=O)n(C)c2=O)cc1 (stereo not drawn) | 96.2% (active)
92 | CC(=O)NS(=O)(=O)c1ccc(NC(=O)CSc2ccccc2)cc1 | 8.45% (inactive)
93 | CCCC(=O)c1ccc(-c2ccccc2)cc1 | 52.4% (active)
94 | O=C(Nc1ccc(Cl)cc1)C1=Cc2ccccc2OC1 | 48.8% (inactive)
95 | CCOC(=O)c1cc(-c2ccccc2)n(CCC(=O)N2CCN(c3ccccn3)CC2)c1C | 39.2% (inactive)
96 | COC(=O)N/N=C/c1ccc(OC(=O)c2ccco2)c(OC)c1 | 22.6% (inactive)
97 | COc1ccc(-c2nc3c(c(=O)[nH]c(=O)n3Cc3ccccc3)n2C)cc1 | 27.9% (inactive)
98 | COc1cccc(CNc2ccc3c(c2)CCC3)c1 | 34.2% (inactive)
99 | CN1/C(=C\C(=O)c2cccs2)C(C)(C)c2ccccc21 | 35.5% (inactive)
100 | Cc1ccc(CSCCNC(=O)CSCc2ccc([N+](=O)[O-])cc2)cc1 | 59.9% (active)
101 | C/C(=N\N(C)C)C1=C(O)c2ccccc2C1=O | 29.9% (inactive)
102 | Cc1ccc(Nc2nnc(SCC(=O)Nc3ccc(S(=O)(=O)N4CCOCC4)cc3)s2)cc1 | 18.2% (inactive)
103 | COC(=O)c1c(NC(=O)C2CCCO2)sc2c1CCC2 (stereo not drawn) | 39.9% (inactive)
